Results on 40 sequences are retold here after the supplement of paper PMC6555819.

This test relates to VDR:RXRa (NR concentration 270 nM, RXRa partner concentration 90 nM). The experiment in a line: PBM binding z-score (relative to random genomic background probes); higher = stronger binding; sequences stand for … in GC…GCGATTGACAGCGTAGAATGAAGG
As for the experimental part:
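Protein-binding microarray (Agilent 4x180K custom design, double-stranded 60-nt probes: 5' GC cap, 34-nt variable region, 24-nt constant primer region; full probe sequence given). Purified or IVT nuclear receptor:RXRα heterodimers (3:1 NR:RXRα, mostly 270:90 nM) or homodimers were incubated for 1 h in PBS with 2% milk and no ligand, then detected with Alexa488 antibodies. Fluorescence from o1-orientation probes (~5 replicates averaged) was converted to z-scores against 500 random hg19 background probes. Variable regions are seed direct-repeat (DR0–DR5) sites, all their single-nucleotide variants and half-site ablations.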
For the sequence GCAGACAAGTGAAACGCAGGTAACTCAGGGTGGC, the PBM binding z-score is -0.581.

On to TCAGACAGGTGAAGGTAACACAGGTACGCAGTCG, for which the PBM binding z-score turned out to be 1.05.

With AGAACGAGGGCACGCTGAGTTGATATCAGAGTAG, the PBM binding z-score amounted to 2.02.

For CCTTACGGGTCACTCCAGGTTATAGGATCGGAGT, the PBM binding z-score turned out to be 4.34.

GCATAGAGGTAATACAAGGTGAAAGTCCGATTGT displayed a PBM binding z-score of 0.566.

In turn, CCAACTGGGGCATAAGGTTACCATAAGCCAGCCC showed a PBM binding z-score of 0.316.

In the case of AGAATGAGGTTATTAAGATCAGTGAATTGCGGTC, the PBM binding z-score is 2.5.

Take CCGACTGGGGCAGAAAGGTTACGATACCATCCGG: the PBM binding z-score is 1.2.

Sequence TCTTGTAGCTCAATAGAGGTTAAGAAAGTGCGCT registered a PBM binding z-score of 1.32.

On to CAACCAAGGTGAACAAGGTCGTTGATTACTATTC, for which the PBM binding z-score amounted to 5.89.

CGTCCAAGGTCAGCAGGTCAGTGGAAGCGACGTG: the PBM binding z-score amounted to 3.82.

TCTATTAGGTGAAGGGCAACCGACGAGTCCGTTT yielded a PBM binding z-score of 0.783.

The sequence ACTAGCAGGCCAAGTTTGGGTCACTCATACAAAG displayed a PBM binding z-score of 0.68.

TGAATGAGGTTAAAGATCAGGGGACGTGGCGTCG returned a PBM binding z-score of 1.88.

For ATCTCGAGGTAACAAGTTCAGTGAAAGAGAGGAC, the PBM binding z-score amounted to 2.63.

On to CGTCCAAGGTCATCAGGTCAGTGAAAGCGACGTG, for which the PBM binding z-score came out at 5.43.

Consider TAGCCTAGGTCGGATCGGGCCAGTATACGCTATA, for which the PBM binding z-score is -0.475.

In the case of TCATATAGGTAAATGCTTGGTGAAAGTCCGATCT, the PBM binding z-score was found to be 0.808.

Take AATACAGGGTCATCGTAGGCCAGAGAACGCACAG: the PBM binding z-score was 5.24.

CCTACTGGGCCAAGGTCATTGAACAGTCAAAGCA yielded a PBM binding z-score of 3.39.

Take AGAATGAGGTTACCAAAGATCAGGGACACGCTTG: the PBM binding z-score was determined as 1.54.

Sequence TCATATAGGTAATACAGGTGAAAATCGGCATCTA had a PBM binding z-score of 1.32.

Take TCTTGTAGATCAAAGGTTGAGAAAGCCGAAGCCT: the PBM binding z-score was found to be 0.408.

The sequence TTACCAAGGTGAAAGGTCGTTGATGCACGCCTTG returned a PBM binding z-score of 3.14.

For CGAACTAGGTCATTTACAGGACAGTGAATAGTAA, the PBM binding z-score turned out to be 2.14.

Sequence TCGAGTAGGATACCAATGGGGCATTCAGCTTTCT had a PBM binding z-score of -0.497.

In the case of TCGAATAGGTTACCAATGGGGCATTCAGCTTTCT, the PBM binding z-score is 0.811.

Consider ATCGAAAGGTCGAGGTGGGTATAGAGAAAGGGAA, for which the PBM binding z-score was 3.34.

Sequence CGGACTGGGGCAGAAAGGTTACCATACCATCCGG returned a PBM binding z-score of 1.33.

As for GCTTGTAGATCAAGGTTTAGAAAGACTAAGCTAA, the PBM binding z-score was -0.245.

As to CCTACTGGGCCAAGAAGGTCATTGATGCCGATAA, the PBM binding z-score came to 3.97.

GCTCGGAGCACAAGGTCAGAGCTTTGTCCGTAGA: the PBM binding z-score was 1.2.

Turning to GGAACGAGGGCAAGTTGAAAGCAGAGTTTGATGG, the PBM binding z-score came out at 0.74.

In the case of ACTATTAGTTGAGACGCGGGCAACCGATAGGTTG, the PBM binding z-score is -0.235.

As to GCATATAGGTAATACAGGGTGAAAGTCCGATTGT, the PBM binding z-score is 0.521.

ATTTCTAGGTAAAAGTTCAGTGAATCCCGAGGAT displayed a PBM binding z-score of 1.77.

For TTACCAAGGTGAGCTAAGGTCGTTGATCCAACTC, the PBM binding z-score stood at 3.13.

As to TTACCAAGGTGAAAGGTCGATGATGCACGCCTTG, the PBM binding z-score amounted to 2.23.

Take CCTTATGGGTCACGAGGTTATAGCACGACGAGCG: the PBM binding z-score amounted to 4.4.

The sequence TCATATAGGTAATCCAGGTGAAAGTCGGCATCTA registered a PBM binding z-score of 1.1.
